Assay results taken from the supplement of paper PMC6555819.

What was measured:
Assay in all cases: PBM binding z-score (relative to random genomic background probes); higher = stronger binding; sequences stand for … in GC…GCGATTGACAGCGTAGAATGAAGG
[1] = tested on: RARb homodimer (NR concentration 270 nM)
Summary of the method: (§1)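 Custom Agilent 4×180K protein-binding microarrays carried double-stranded probes, each with a 34-nt variable region. These regions held direct-repeat seeds, single-nucleotide variants, half-site ablations and random human genomic background sequences. Ligand-free nuclear receptor dimers were incubated on the arrays for 1 h, antibodies against each partner (one per run) detected binding, and scanned fluorescence was regression-normalized. Binding z-scores take the random background probes as reference.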

[2] = tested on: RARg:RXRa (NR concentration 270 nM, RXRa partner concentration 90 nM)
Summary of the method: as §1

[3] = tested on: RARg homodimer (NR concentration 270 nM)
Summary of the method: as §1

[4] = tested on: RXRa DBDmut IVT, anti-RXR (DBD mutation: RXRa K156A/R161A, NR concentration 90 nM)
Summary of the method: as §1

[5] = tested on: RXRa homodimer (NR concentration 180 nM)
Summary of the method: as §1

[6] = tested on: THRa:RXRa (NR concentration 90 nM, RXRa partner concentration 90 nM)
Summary of the method: as §1

[7] = tested on: THRa homodimer (NR concentration 90 nM)
Summary of the method: as §1

[8] = tested on: VDR:RXRa (NR concentration 270 nM, RXRa partner concentration 90 nM)
Summary of the method: as §1

[9] = tested on: VDR homodimer (NR concentration 270 nM)
Summary of the method: as §1

Row | Sequence | PBM binding z-score [1] | PBM binding z-score [2] | PBM binding z-score [3] | PBM binding z-score [4] | PBM binding z-score [5] | PBM binding z-score [6] | PBM binding z-score [7] | PBM binding z-score [8] | PBM binding z-score [9]
1 | TCTCGGAGGACACGAAAGGTCAGCGCTCGACATC | 4.96 | 5.25 | 6.15 | 1.39 | 4.52 | 3.89 | 1.76 | 3.67 | 1.13
2 | CGAACGAGGCCATGAGTTGATAGCAAATGCCGAT | 0.354 | 0.599 | 0.821 | 0.851 | 0.328 | 0.837 | -0.151 | 0.155 | 0.777
3 | CGTCCAAGGTTAAAGGTCAGTGAAGAGATGACGG | 4.52 | 6.38 | 5.4 | 2.09 | 8.31 | 3.84 | 0.929 | 4.69 | 1.46
4 | TCTAGCAGGTCAGAGGGTCACTCAAGAGGTACGG | 4.51 | 5.64 | 5.13 | 0.85 | 5.09 | 3.03 | 0.408 | 4 | 1.72
5 | CGAACGAGGGCAAGAGTTGATAGCAAATGCCGAT | 1.44 | 1.67 | 1.85 | 1.89 | 1.1 | 0.79 | -0.443 | 0.703 | 1.07
6 | TCCATTAGTTGAAGGGCAACCGACGAGTCCGTTT | 1.47 | 0.679 | 0.586 | 1.9 | 1.05 | 0.553 | 0.351 | 1.02 | 1.57
7 | CGTCCACGGTCAGCAGGTCAGTGAAAGCGACGTG | 3.48 | 2.99 | 3.3 | 0.0347 | 0.719 | 1.22 | -0.0318 | 0.107 | -0.234
8 | ACTACCAGGCCAAGTTTGGGTCACTCAAACAAAG | 2.49 | 2.52 | 1.72 | 0.137 | 0.944 | 2.86 | 1.72 | 1.08 | 0.598
9 | CGTCAAAATTCAACTAAGGTAACGTAAAGCACGC | 0.445 | 0.33 | 0.586 | 0.407 | 0.529 | 2.94 | 1.75 | 0.298 | 0.233
10 | AGAGCGAGGGCACGCTGAGTTGATAGCAGAGTAG | 1 | 1.76 | 1.96 | 1.28 | 1.06 | 1.51 | -0.183 | 1.86 | 1.48
11 | TCTAGTTGGTCGAAGGTCACACACTCGAAATGCG | 3.99 | 4.39 | 3.86 | 1.37 | 4.15 | 3.07 | 1.83 | 3.37 | 1.97
12 | TCTATTAGTTGAAGGGAAACCGACGAGTCCGTTT | -0.0745 | -0.0691 | -0.0615 | 1.6 | 0.396 | -0.149 | 0.214 | 0.851 | 1.19
13 | CAAACTTGGTCAAGGTCAAAGTCGGTTTGTGCCA | 4.26 | 4.46 | 4.37 | 2.33 | 4.72 | 3.92 | 3.4 | 4.47 | 3.32
14 | CGACCAAGGTCAGCAGGTCAGTGAAAGCGACGTG | 4.67 | 6.06 | 6.15 | 2.12 | 4.83 | 3.54 | 1.63 | 3.67 | 1.16
15 | TATACAGGGTCAAAGGCCAGAATACGAATGTCGA | 3.2 | 5.71 | 5.1 | 2.7 | 6.99 | 3.41 | 0.697 | 4.62 | 2.6
16 | ATCGAAAGGTCGAAGGTGTGTATACCCACCCGAA | 2.15 | 3.83 | 3.73 | 0.844 | 4.12 | 1.6 | -0.397 | 2.43 | 0.639
17 | ATCGATAGGTCGTGAGGTGAGTATACAGAAAGGC | 1.39 | 2.16 | 1.84 | 0.0211 | 2.15 | 2.47 | 1.33 | 1.08 | 0.361
18 | CGTCAAAGTTCCACTAAGGTAACGTAAAGCACGC | 0.376 | 0.418 | 0.398 | 0.475 | 0.357 | 4.02 | 1.69 | 0.211 | 0.238
19 | CGAACCAGGTCATCCAGGACAGTGAATACATTGA | 3.03 | 4.28 | 4.8 | 2.81 | 3.95 | 4.15 | 2.93 | 5.42 | 2.75
20 | CCAGACAGGTGAAAGGAAACTCAGTCTGGTACGC | -0.0541 | 0.0543 | 0.198 | -0.167 | 0.41 | -0.104 | -0.669 | -0.116 | -0.334
21 | CCTAGCTGGCCAATCTGGGTCACTCAAGGCTTGA | 1.72 | 0.659 | 0.818 | -0.0999 | 0.716 | 2.69 | 0.234 | 0.147 | -0.441
22 | CCTAGCAGACCAGGGTCACTCAAGCATTTCGCTT | 2.68 | 2.86 | 1.84 | 0.63 | 3.24 | 2.75 | 0.798 | 2.69 | 1.37
23 | CCTACTGGGCCAAAGGTCGTTGATTCCAATGCTC | 2.03 | 2.66 | 1.07 | 0.474 | 2.82 | 1.5 | 0.0932 | 2.05 | 0.435
24 | CAAACTAGGTCACCGGAAGGTAAAAGTCCGCATG | 3.46 | 5.33 | 5.29 | 1.61 | 3.87 | 3.69 | 1.84 | 2.84 | 1.01

Row | Sequence | PBM binding z-score [1] | PBM binding z-score [2] | PBM binding z-score [3] | PBM binding z-score [4] | PBM binding z-score [5] | PBM binding z-score [6] | PBM binding z-score [7] | PBM binding z-score [8] | PBM binding z-score [9]
25 | CCTCGGAGGACAACAGGCGGTCAGAGCTGCCAGA | 1.43 | 1.07 | 1.63 | -0.164 | -0.341 | 0.64 | -0.125 | -0.555 | -0.0839
26 | AGAATGAGGTTAAGAACAGGGAAACAGAATACAT | 1.14 | 1.96 | 1.4 | 0.678 | 2.42 | 2.25 | 0.727 | 1.04 | 0.533
27 | TCTATTAGTTAATTAGGGCAACCGAAACAGCGGA | 0.756 | 0.526 | 0.551 | 1.16 | 0.875 | 1.05 | 0.627 | 0.823 | 0.625
28 | CCGAGTAGGTCATGGGGCATTCAGGCAACGGTGA | 3.25 | 4.34 | 4.44 | 0.881 | 3.87 | 2.45 | 0.499 | 2.27 | 0.642
29 | CAAACTAGGTCAAGAGGTAAAAGTCCGCTTCCCG | 3.32 | 4.71 | 4.74 | 1.44 | 3.45 | 2.99 | 1.2 | 2.17 | 0.657
30 | CAAACTAGGTAAAAGGTCAAAGTCGAGCCAACCA | 4.69 | 6.32 | 5.16 | 1.67 | 7.54 | 4.01 | 1.07 | 4.86 | 2.02
31 | GGAACGAGGGCAAGTTGATAGCGGAGTTTGATGG | 1.43 | 1.28 | 1.74 | 2.31 | 0.823 | 1.13 | 0.118 | 0.636 | 1.73
32 | TCTCGGAGGACATGAAGGTCAGAGCTTTCCAGAG | 3.3 | 2.47 | 2.57 | 0.811 | 1.44 | 2.28 | 0.338 | 1.77 | 1.2
33 | ATCTCTAGGTAAGACTCAGTTCCGTGAAGAACGC | 0.119 | -0.049 | -0.0446 | 0.432 | -0.116 | 0.287 | 0.766 | 0.121 | 0.435
34 | ATACCAAGGTGACCGTGAGGTCGTTGATACTAAC | 2.9 | 3.36 | 1.96 | 0.82 | 2.27 | 3.74 | 3.08 | 4.04 | 2.81
35 | CCGACTGGGGCTAAGGTTACCATACTCAGTACGA | 1.12 | 0.783 | 0.678 | 0.382 | 0.902 | 2.39 | 1.68 | 0.0865 | 0.443
36 | CCGACTGGGGCAGCAAGGTTACCATACCATCCGG | 1.52 | 0.772 | 0.82 | -0.746 | 0.706 | 1.21 | 0.373 | 1.25 | 0.0128
37 | GCTTACGGGTCAAAGGTTATTGCATGAATAGAAT | 3.23 | 6.79 | 4.49 | 2.83 | 9.29 | 3.78 | 0.27 | 5.54 | 1.81
38 | TCGAGTAGGTTAGGGGCGTTCAGAATGGCGTCGA | 0.347 | -0.19 | -0.416 | 0.366 | 0.0753 | 0.432 | -0.0731 | 0.157 | 0.527
39 | AGTCAAAGTTGACTAGGTAACGTAAGATTCAGCT | 0.0886 | 0.519 | 0.771 | 0.028 | 0.242 | 0.477 | -0.555 | 0.000813 | -0.638
40 | CCTTACGGGTCAAGCTTATAGCACGGGTGGTACG | 2.82 | 4.93 | 4.64 | 1.11 | 5.08 | 2.23 | -0.294 | 3.11 | 0.754
41 | CGTCCAAGGTCAATGCTAGGTCTGTGAAAGCATT | 3.89 | 5.81 | 6.03 | 3.79 | 4.4 | 3.78 | 2.25 | 3.76 | 2.69
42 | ACTATTAGTTGAGACGAGGGCAACCTATAGGTTG | 1.39 | 0.509 | 0.764 | 0.356 | 0.544 | 2.63 | 0.429 | 0.781 | 0.902
43 | TGTCAAAGTTCAGAGGTAACGTAAGTATCCACAC | 3.02 | 4.64 | 4.84 | 3.01 | 4.22 | 2.53 | 0.262 | 3.36 | 2.11
44 | CGTCCAAGTTCAATGCTAGGTCAGTGAAAGCATT | 3.86 | 5.74 | 4.36 | 4.53 | 2.5 | 3.53 | 1.21 | 4.26 | 4.43
45 | AGAATGAGGTTATTAAGCTCAGGGAATTGCGGTC | 0.163 | 0.737 | 0.334 | 2 | 1.6 | 1.99 | 0.104 | 1.38 | 0.783
46 | ATCGAAAGGTCCAGGTGAGTATAGAGAAAGGGAA | 0.976 | 0.8 | 0.946 | 0.31 | 0.494 | 0.94 | 0.905 | 0.18 | 0.121
47 | AGTCAAAGTTCATCTAGATAACGTAAGATATGCT | 3.87 | 5.31 | 5.67 | 4.57 | 4.56 | 1.99 | -0.582 | 4.66 | 4.4
48 | CGTCCAAGATCATAGGAGGTCAGTGAAGACAGAT | 3.26 | 2.22 | 2.22 | 0.36 | 2.03 | 3.98 | 0.538 | 2.63 | 1.21
